An excerpt weighted towards active compounds, which were near 4.1% of everything screened.
hgDAF-12 ag: hgDAF-12 agonism, primary luciferase screen | HEK293 GAL4-hgDAF12 UAS-luciferase reporter, agonist luminescence; normalized to butyrate control | activation, % at 6.8 µM | actives 1.8% (n = 370,000) | AID 687014;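 active means activation above a cutoff set at the mean of all screened compounds plus 3 SD, cut at about 10% in these data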
DAX1 inh-1: inhibitors of DAX1 repression of SF-1 activated StAR promoter; inhibition, % at 6.8 µM; actives 1.1% (n = 370,000); HEK293T StAR-luciferase reporter, SF-1/DAX-1 repression relief;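 active means inhibition above the mean over all tested compounds plus 3 SD, cut at about 3.6% in these data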;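 further: higher inhibition means more luminescence from relief of DAX-1 repression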
ssDAF-12 act: S. stercoralis DAF-12 activation, primary screen; activation, % at 6.8 µM; actives 1% (n = 370,000); HEK293 ssDAF-12/GRIP1 lit1-tk-luc reporter, luminescence; % of 3 µM dafachronic acid response;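 active means activation above the mean over all tested compounds plus 3 SD, cut at about 0.9% in these data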
hcDAF12 agonist: H. contortus DAF-12 activation, primary screen. activation, % at 6.8 µM. HEK293 hcDAF-12 lit1-tk-luc reporter, luminescence; 0% DMSO, 100% Δ7-dafachronic acid. actives 1.4% (n = 370,000);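 active means activation above the mean of all tested compounds plus 3 SD, cut at about 5.5% in these data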
DAX1 inh-2: inhibitors of human orphan nuclear receptor DAX1 (NR0B1). HEK293 Gal4-DAX1 luciferase reporter, luminescence. actives 0.99% (n = 340,000). inhibition, % at 6.75 µM;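 active means inhibition above the mean over all tested compounds plus 3 SD, cut at about 4.2% in these data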;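 further: inhibition shows as a rise in luminescence from relieved DAX1 repression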
Target sequence (P51843 207-470 limits assumed): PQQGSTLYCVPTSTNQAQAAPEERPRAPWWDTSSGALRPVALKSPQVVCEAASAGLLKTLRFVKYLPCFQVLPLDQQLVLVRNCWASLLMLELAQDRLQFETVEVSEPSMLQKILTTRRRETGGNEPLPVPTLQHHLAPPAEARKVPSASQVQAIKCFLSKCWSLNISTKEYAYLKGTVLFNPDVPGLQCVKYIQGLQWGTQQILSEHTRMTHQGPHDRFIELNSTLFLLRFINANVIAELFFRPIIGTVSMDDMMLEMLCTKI
LXRb hcDAF ctr: LXR-beta agonism as hcDAF-12 counter-screen; shares compounds with hcDAF12 agonist; HEK293 Gal4-LXR tk-luc reporter, luminescence, 24 h; normalized: DMSO 0%, positive control 100%; activation, % at 6.8 µM; 3,400 tested, under 10 active; AID 743027;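 active means mean percent activation of the reporter above a cutoff set as the average over tested compounds plus their standard deviation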
Target sequence (P55055 whole entry, looked up, the tested form may be a part): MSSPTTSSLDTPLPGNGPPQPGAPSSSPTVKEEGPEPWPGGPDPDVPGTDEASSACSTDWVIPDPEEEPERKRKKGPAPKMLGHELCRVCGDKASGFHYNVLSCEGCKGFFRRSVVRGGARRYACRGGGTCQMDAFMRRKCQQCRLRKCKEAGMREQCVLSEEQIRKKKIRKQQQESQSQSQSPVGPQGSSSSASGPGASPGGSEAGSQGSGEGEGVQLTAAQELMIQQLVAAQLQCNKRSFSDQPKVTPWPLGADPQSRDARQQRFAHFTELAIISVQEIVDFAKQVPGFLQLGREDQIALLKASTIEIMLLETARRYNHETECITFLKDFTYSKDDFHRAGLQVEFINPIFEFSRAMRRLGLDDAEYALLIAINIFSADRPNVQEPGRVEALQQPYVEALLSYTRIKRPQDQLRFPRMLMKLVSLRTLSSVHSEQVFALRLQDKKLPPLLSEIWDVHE
hcDAF12 ag: confirmation of H. contortus DAF-12 agonists; shares compounds with hcDAF12 agonist; HEK293 hcDAF-12 lit1-tk-luc reporter, luminescence; % of Δ7-dafachronic acid response; actives 61% (n = 3,400); activation, % at 6.8 µM;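 active means mean activation across triplicate tests above the threshold derived from the earlier primary screen, cut at about 5.5% in these data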
hgDAF12 conf: confirmation of H. glycines DAF-12 agonists. HEK293 GAL4-hgDAF12 luciferase reporter, agonist mode; percent of butyrate response. shares compounds with hgDAF-12 ag. actives 80% (n = 3,300). AID 743050. activation, % at 6.8 µM;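 active means mean activation over triplicate wells above the hit cutoff derived from the earlier primary screen, cut at about 11% in these data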
LXRb DAF12 ctr: LXR-beta agonism as DAF-12 counter-screen; activation, % at 6.8 µM; shares compounds with hgDAF-12 ag; HEK293 Gal4-LXR luciferase reporter, 24 h; 3,300 tested, under 10 active;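 active means mean activation of the triplicate above a set limit carried over from the primary screen, none filed active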
Each line names hits and unclear results; the compound was inactive in the other large screens (follow-up assays come after a bar, where shown).

N=C1/C(=C/c2ccc(OCc3ccccc3F)cc2)C(=O)N=C2SC(CC(=O)N3CCOCC3)=NN12	hgDAF-12 ag 15 | hgDAF12 conf inactive | LXRb DAF12 ctr inactive
Cc1ccc2c(c1)N=C(c1ccccc1)CC(C(Cl)Cl)=N2	hgDAF-12 ag 13.6, ssDAF-12 act 1.8, hcDAF12 agonist 15.3 | LXRb hcDAF ctr inactive | hcDAF12 ag 8.1 | hgDAF12 conf 19.1 | LXRb DAF12 ctr inactive
CCC(C)c1ccc(OCc2ccc(C(=O)O)o2)cc1 (stereo unspecified)	hgDAF-12 ag 15.3, hcDAF12 agonist 10.3 | LXRb hcDAF ctr inactive | hcDAF12 ag 8.7 | hgDAF12 conf 22.1 | LXRb DAF12 ctr inactive
N/C(=N\OC(=O)c1cc(Br)ccc1Cl)c1ccccn1	hgDAF-12 ag 21.0, DAX1 inh-1 3.7, ssDAF-12 act 3.8, hcDAF12 agonist 15.6 | LXRb hcDAF ctr inactive | hcDAF12 ag 14.6 | hgDAF12 conf 23.1 | LXRb DAF12 ctr inactive
Cc1cc(N2CCNC[C@@H]2C)ccc1N1C[C@@H](C)O[C@@H](C)C1	none (no result: DAX1 inh-2)
CCOC(=O)c1[nH]c(=O)[nH]c1CSCCO	none
O=C(O)CCNC(=O)OCC1c2ccccc2-c2ccccc21	none
O=C(Nc1ccon1)c1ccc(OC2CCCC2)cc1	hgDAF-12 ag 14.4, DAX1 inh-1 4.5, hcDAF12 agonist 7.2 | LXRb hcDAF ctr inactive | hcDAF12 ag inactive | hgDAF12 conf 14.4 | LXRb DAF12 ctr inactive
COc1ccc(N=c2oc3ccc(OC)cc3cc2-c2nc3ccccc3[nH]2)cc1	hgDAF-12 ag 15, ssDAF-12 act 2.5, hcDAF12 agonist 6.7 | LXRb hcDAF ctr inactive | hcDAF12 ag inactive | hgDAF12 conf 10 | LXRb DAF12 ctr inactive
CC(C)(C)OC(=O)NC(Cc1ccccc1)C1CC(C#N)C(=O)O1 (stereo unspecified)	none (no result: DAX1 inh-1, DAX1 inh-2)
CC(C)[Si]1(C(C)C)OCC2OC(n3cnc4c(N)ncnc43)C(N)C2O[Si](C(C)C)(C(C)C)O1 (stereo unspecified)	none
CCC1=Nc2ccccc2NC2=C1C(=O)CCC2	hgDAF-12 ag 13.7, ssDAF-12 act 2.6, hcDAF12 agonist 15.1 | LXRb hcDAF ctr inactive | hcDAF12 ag 7.9 | hgDAF12 conf inactive | LXRb DAF12 ctr inactive
CC1=C(C(=O)N(C(C)C)C(C)C)CC(CC(=O)NC2CCCCC2)C(=O)N1Cc1ccc(C(C)(C)C)cc1 (stereo unspecified)	none (no result: DAX1 inh-2)
O=C(Nc1ccc(NC(=O)c2ccco2)nc1)c1cccc(F)c1	hgDAF-12 ag 13.4 | hgDAF12 conf 16.2 | LXRb DAF12 ctr inactive
CC(COc1cc(F)cc(C#N)c1)CN1CCC(C(O)(c2ccccc2)c2ccccc2)CC1 (stereo unspecified)	none (no result: DAX1 inh-2)
Cc1ccc(/C(N)=N/OC(=O)c2ccco2)cc1	hgDAF-12 ag 14, DAX1 inh-1 4.2, ssDAF-12 act 1.2, hcDAF12 agonist 7.8 | LXRb hcDAF ctr inactive | hcDAF12 ag inactive | hgDAF12 conf 19 | LXRb DAF12 ctr inactive
COC(=O)c1ccc(N=NNc2cccc(Br)c2)cc1	hgDAF-12 ag 15, hcDAF12 agonist 7.9 | LXRb hcDAF ctr inactive | hcDAF12 ag 7.1 | hgDAF12 conf 16 | LXRb DAF12 ctr inactive
c1ccc(-c2ccc(-c3ccccc3)[nH]2)cc1	hgDAF-12 ag 18.9, hcDAF12 agonist 6.8 | LXRb hcDAF ctr inactive | hcDAF12 ag inactive | hgDAF12 conf 14.6 | LXRb DAF12 ctr inactive
O=C(NCCCN1CCCC1)c1[nH]c(C(F)(F)F)nc1-c1ccccc1	none (no result: DAX1 inh-2)
Cc1ccc(-c2cnc3ccccc3n2)cc1C	hgDAF-12 ag 14, ssDAF-12 act 1.5, hcDAF12 agonist 14 | LXRb hcDAF ctr inactive | hcDAF12 ag 16 | hgDAF12 conf 20 | LXRb DAF12 ctr inactive
CC(C)(C)c1ccc(C#C[C@@H]2C=C[C@@H](O)[C@@H](COC(=O)Nc3ccccc3)O2)cc1	none (no result: DAX1 inh-2)
CC(C)[C@H](NC(=O)[C@@H]1Cc2ccccc2CN1)C(=O)Nc1ccc2c(c1)OCO2	none
Cc1ccsc1C(=O)Nc1nc2ccccc2[nH]1	hgDAF-12 ag 17, DAX1 inh-1 4.5, ssDAF-12 act 1.1, hcDAF12 agonist 10 | LXRb hcDAF ctr inactive | hcDAF12 ag 10 | hgDAF12 conf 17 | LXRb DAF12 ctr inactive
COc1ccc(NC(=S)Nc2ccccn2)cc1	hgDAF-12 ag 14.8, ssDAF-12 act 1.7, hcDAF12 agonist 11.4 | LXRb hcDAF ctr inactive | hcDAF12 ag inactive | hgDAF12 conf 13.1 | LXRb DAF12 ctr inactive
COc1ccccc1NC(=O)C(C)OC(=O)CCNS(=O)(=O)c1cccc(C(F)(F)F)c1 (stereo unspecified)	none
CC12COC3(C(=O)Nc4ccc5ccccc5c4)CC1CCC32C (stereo unspecified)	hgDAF-12 ag 19, ssDAF-12 act 1.9, hcDAF12 agonist 7.3 | LXRb hcDAF ctr inactive | hcDAF12 ag 6.9 | hgDAF12 conf 16 | LXRb DAF12 ctr inactive
O=C(N/N=C\C=C\c1ccco1)c1cc(-c2ccc3ccccc3c2)n[nH]1	hgDAF-12 ag 16.1 | hgDAF12 conf inactive | LXRb DAF12 ctr inactive
NC(=O)CC(NC(=O)c1cccc(Br)c1)c1ccc(N2CCN(c3ccc(F)cc3)CC2)c([N+](=O)[O-])c1 (stereo unspecified)	none
CCn1cc(Cl)c(C(=O)Nc2cccc(C(F)(F)F)c2)n1	none
Oc1ccc(C=NNc2nc3ccccc3s2)c(O)c1	hgDAF-12 ag 13.3, ssDAF-12 act 1.8, hcDAF12 agonist 9.6 | LXRb hcDAF ctr inactive | hcDAF12 ag inactive | hgDAF12 conf 10.9 | LXRb DAF12 ctr inactive
CC(C)C[C@@H]1COc2cc(Br)ccc2S(=O)(=O)N1Cc1cn(CC2CCCCC2)nn1	none (no result: DAX1 inh-2)
N/C(=N\OC(=O)c1ccco1)c1ccccc1	none
Cc1ccc(C(=O)OCC(=O)NN2C(=O)NC3(CCC(C)CC3)C2=O)cc1 (stereo unspecified)	none
O=C(c1cc(Cl)ccc1F)N1CCCC(c2nc(-c3cccs3)no2)C1 (stereo unspecified)	none (no result: DAX1 inh-2)
COc1cccc(N(CC(=O)NCCSc2ccccn2)S(=O)(=O)c2ccccc2)c1	none
